# About 1,100 (1.7%) of roughly 63,000 compounds were called active. The sample holds actives, similar compounds and a random draw of the others, so the mix is not that of the screen. Results with a measured potency or affinity are listed apart. Values without a mark were called inactive.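 How the source made its calls: active means compounds whose percent cytotoxicity in the single-dose primary screen, scaled between solvent and toxic-drug controls, exceeds 50; inactive means the rest.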
# Test: cytotoxicity in KRAS-transformed pancreatic duct cells, primary screen, cell-based, fluorescence, HTS (AID 431);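 further: 0% = DMSO solvent wells and 100% = doxorubicin-treated wells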
# Conditions: HPDE-C7K KRASV12 cells, Alamar Blue viability, 48 h; at 10 µM; hits give high values
row,SMILES,cytotoxicity
1,COc1ccc(CCNC(=O)CCS(=O)(=O)c2cccc3nsnc23)cc1OC,-2.7%
2,Fc1ccc(Cn2nnnc2CN2CCN(C3CCCC3)CC2)cc1,5.5%
3,CN(C)c1ccc(-c2nn3c(-c4ccc(Cl)cc4)nnc3s2)cc1,-7.1%
4,CCOC(=O)N1CCN(c2c(-c3ccccc3)c3cc(Cl)ccc3[nH]c2=O)CC1,-2.7%
5,COc1ccc(Nc2cc(=O)n(C3CCCCC3)c(=O)[nH]2)c(OC)c1,-8.6%
6,COc1ccc(C(=O)N2CCOCC2)cc1Br,-1%
7,COc1ccc(Br)cc1CNc1ccc(O)cc1,50% (active)
8,CCOC(=O)Cc1nnc2c(Nc3ccc(C)cc3)nc3nonc3n12,-14%
9,Nc1nc(Cl)nc2c1ncn2[C@@H]1O[C@H](CO)[C@@H](O)[C@H]1O,2.5%
10,COc1cccc(N2C(=O)CC(N3CCC(C(N)=O)(N4CCCCC4)CC3)C2=O)c1 (configuration not stated),-2.6%
11,CCc1ccc(OCc2nc(-c3ccccn3)no2)c(Br)c1,30.6%
12,O=C(Nc1nc(-c2ccc3c(c2)OCO3)cs1)C1CC1,-0.9%
13,c1cc2c(cc1Nc1nc(-c3ccc4c(c3)OCO4)cs1)OCCO2,56.7% (active)
14,CN(C)CCC(=O)c1ccc(Cl)cc1,13.3%
15,CC(C)CCn1cnc2c(cnn2-c2ccc(F)cc2)c1=O,-10.9%
16,CCOC(=O)c1cc2c(=O)n3cccc(C)c3nc2n(CCc2ccccc2)c1=N,-6.7%
17,O=C(Nc1nccs1)c1ccc(COc2ccccc2Br)o1,51% (active)
18,FC(F)(F)c1cc(-c2ccco2)nc(-n2cnc3ccccc32)n1,41.5%
19,CCOC(=O)Cn1cnc2c(nnn2Cc2ccc(Cl)cc2)c1=O,-1%
20,CCOC(=O)c1nc(-c2ccc3c(c2)OCO3)[nH]c1C,5.4%
21,COc1ccccc1NC(=O)CN1CCC(n2nnc3cc(F)ccc32)CC1,-3.1%
22,Cc1cc2c(cc(C(=O)OCC(=O)NCc3cccs3)n2C(C)C)o1,59.5% (active)
23,CCOC(=O)c1c(C)c(C(=O)N2CCCCCC2)c(C)n1CC,-2.8%
24,COc1ccc(-c2noc(CN(C)S(=O)(=O)c3ccc(Cl)cc3)n2)cc1OC,27.5%
25,O=C(CN1CCN(C(=O)c2ccco2)CC1)Nc1ccccc1-c1ccccc1,3%

row,SMILES,cytotoxicity
1,Cn1c(=O)c(=O)n(C)c2cc(S(=O)(=O)N3CCN(c4cccc(C(F)(F)F)c4)CC3)ccc21,80.1% (active)
2,CCn1c(SCC(=O)N2CCCC2)nc2c1c(=O)n(C)c(=O)n2C,-12.3%
3,Cc1c(-c2nc(N)nc(Nc3ccccc3)n2)oc2ccccc12,68.7% (active)
4,CCc1nc2oc3cc(OC)ccc3c(=O)c2c(=O)n1Cc1ccco1,-11.3%
5,Cc1ccc(O)c(CC(C)C)n1,5.8%
6,Nn1c(-c2cccs2)nc2sc3c(c2c1=O)CCCC3,-1.9%
7,Cc1ccc(S(=O)(=O)c2c(N)n(/N=C/c3ccco3)c3nc4ccccc4nc23)cc1C,8.5%
8,CCOC(=O)c1[nH]c(C)c(C(=O)Nc2ccc(C)c(F)c2)c1C,0.8%
9,O=C(Cc1cn2ccsc2n1)Nc1nc2c(s1)CN(Cc1ccccc1)CC2,-6.3%
10,Cc1nnc(NC(=O)C2CCN(c3cnccn3)CC2)s1,-12.6%
11,CCOC(=O)CSC1=C(C#N)C(c2ccccc2C)C2=C(CCCC2=O)N1 (configuration not stated),0.9%
12,Cn1c(Cn2c(=O)sc3ccccc32)nnc1SCC(=O)N1CCN(c2ccccc2)CC1,8.3%
13,CN(CCCn1c(=S)[nH]c2ncccc2c1=O)Cc1ccccc1,-13.7%
14,Cc1ccc2nc(NCc3ccccc3)[nH]c2c1,85% (active)
15,O=C(NC1CCCC1)C(c1cccs1)N(C(=O)c1ccno1)c1ccccc1 (configuration not stated),2.6%
16,CCCC(=O)N1CCN(c2ccc(NC(=O)c3cc4ccccc4o3)cc2)CC1,-19%
17,COc1ccc(-c2[nH]ncc2-c2cnn(-c3ccccc3)c2)c(O)c1,2.7%
18,Cc1[nH]n2c(=O)cc(C(C)C)nc2c1-c1ccccc1,28.7%
19,Cc1c(C(=O)OC2CCC(C)CC2)[nH]c2c1C(=O)CCC2 (configuration not stated),0.1%
20,COc1ccccc1C1(CC(=O)N2CCOCC2)CCOC(C(C)C)C1 (configuration not stated),-15.3%
21,Cc1cccc(N2CCN(C(=O)Cc3c(C(=O)O)[nH]c4ccc(Cl)cc34)CC2)c1C,57.9% (active)
22,C=CCNC(=O)c1ccccc1NS(=O)(=O)c1ccc(SC)cc1,26.3%
23,COc1ccc(C(=O)Nn2c(SCC(=O)NCC3CCCO3)nc3ccccc3c2=O)cc1 (configuration not stated),-11%
24,COc1cccc(Oc2cncnc2-c2ccc(OC)cc2O)c1,21.1%
25,Cc1ccc(NC(=O)CC(O)(C(F)(F)F)C(F)(F)F)c(Br)c1,-6.8%

row,SMILES,cytotoxicity
1,O=S(=O)(Nc1ccc(S(=O)(=O)N2CCCCC2)cc1)c1cccs1,-10.1%
2,COC(=O)c1c(NC(=O)c2ccoc2C)sc2c1CCC2,-18%
3,CC(=O)NCCCc1c[nH]c2ccc(Cl)cc12,5.3%
4,CCCOCCOC(=O)c1[nH]c2c(c1C)C(=O)CC(c1cc(OC)ccc1OC)C2 (configuration not stated),53.5% (active)
5,Cn1c(N2CCN(c3ccccn3)CC2)nc2c1c(=O)n(Cc1ccccc1Cl)c(=O)n2C,3.4%
6,CCc1nc(N2CCOCC2)c(C#N)c2c1CCCC2,-2.9%
7,Cc1nc(NC(=O)c2ccccc2)sc1-c1csc(N)n1,58.6% (active)
8,COc1cc(C(=O)O)ccc1OC(C)=O,-2.6%
9,CCOC(=O)N1CCC(=C2c3ccc(Cl)cc3CCc3cccnc32)CC1,90.6% (active)
10,C/C=C(\CS(=O)(=O)c1ccccc1)S(=O)(=O)c1ccccc1,42.2%
11,CCC(C)OC(=O)c1[nH]c2c(c1C)C(=O)CC(c1ccc(N(C)C)cc1)C2 (configuration not stated),4.6%
12,O=C1c2[nH]nc(-c3ccccc3O)c2C(c2ccccc2)N1Cc1ccco1 (configuration not stated),32.3%
13,CCCCn1c(=O)cc(O)c2ccccc21,-12.7%
14,N#CC1=C(N)NC(SCC(=O)O)=C(C#N)C12CCCC2,-1.2%
15,CC(=O)NCc1nc2ccccc2n1Cc1ccccc1C,-2.6%
16,Cc1n[nH]c(=O)nc1NCc1ccccc1,-17%
17,Cc1ccc(-c2csc3nnc(SCC(=O)Nc4nsc(-c5ccccc5)n4)n23)cc1,-0.3%
18,COc1ccc(CSc2nnc(N)s2)cc1F,49.9%
19,Cc1ccc(-n2ncc3c(NCc4ccco4)ncnc32)c(C)c1,5.4%
20,CCOC(=O)C1=C(C)NC(=O)NC1c1cn(-c2ccccc2)nc1-c1cccs1 (configuration not stated),23.8%
21,CCNc1nc(NC(C)C)nc(N(C#N)Cc2ccccc2)n1,3%
22,CC(=O)Nc1nonc1NC(C)=O,-9.1%
23,COc1ccc(C(C)=O)cc1COC(=O)c1c(C)noc1C,18.5%
24,O=C(COc1ccc2ccccc2c1Br)N1CCOCC1,-30.2%
25,Cc1ccc(Nc2cccccc2=O)cc1,-1.6%

row,SMILES,cytotoxicity
1,CCc1nnc(NC(=O)CSc2nnc(-c3ccccc3O)n2-c2ccc(C)cc2C)s1,61.3% (active)
2,CCCCN(CC)S(=O)(=O)c1ccc(C(=O)Nc2nnc(COC)o2)cc1,3.4%
3,COc1cccc(C2=Nn3c(nnc3-c3ccccc3O)SC2)c1,-11.6%
4,COc1cc(Cl)c(C)cc1NC(=O)CSc1nc2ccccc2o1,-5.2%
5,CC(C)C1Cc2c(sc3c2c(=O)n(Cc2ccccc2)c2nncn32)CO1 (configuration not stated),1.7%
6,CCn1c(SCC(=O)Nc2nc(-c3ccccc3)cs2)nnc1-c1ccccc1O,55.5% (active)
7,O=C(NCc1ccc2c(c1)OCO2)c1ccc(-c2ccc(Cl)cc2)o1,61.3% (active)
8,CCOC(=O)c1ccc(NC(=O)C2CCN(S(=O)(=O)c3ccccc3)CC2)cc1,6.6%
9,Cn1c(=O)n(C)c2cc(NC(=O)CSc3nnc(-c4ccccc4O)n3-c3ccccc3)ccc21,12.8%
10,COc1cc(C2Nc3cccc4cccc(c34)N2)ccc1OC(C)=O,50.8% (active)
11,N#CC1=C(N)Oc2cc(O)ccc2C1c1ccncc1 (configuration not stated),-1.3%
12,CCOC(=O)C1CCCN(S(=O)(=O)Cc2ccccc2)C1 (configuration not stated),-14.4%
13,COC(=O)c1cccc(NC(=O)CSc2nnc(COc3cccc(C)c3)n2C)c1,-15.1%
14,CCn1c2ccccc2c2cc(/C=N/n3cnnc3)ccc21,16.2%
15,O=C(Nc1ccccc1N1CCN(C(=O)c2ccc(Cl)cc2)CC1)c1cc2ccccc2o1,13.1%
16,COCCn1c(SC(C)C(=O)Nc2ccc3c(c2)OCCO3)nc2ccccc2c1=O (configuration not stated),-20.1%
17,N#CCCN(CCC#N)C(=O)c1ccc2c(c1)OCO2,-3.2%
18,CC(Oc1ccccc1)C(=O)N1CCCc2ccccc21 (configuration not stated),-9.7%
19,Cc1sc(NC(=O)CSc2nnc(COc3ccccc3)n2C)c(C#N)c1C,4.2%
20,Cc1noc(/C=C/NCc2cccnc2)c1S(=O)(=O)N(C)CC(=O)N1CCc2ccccc21,2.4%
21,CC1Cc2nc(SCC(=O)NCc3ccco3)n(-c3ccccc3)c(=O)c2S1 (configuration not stated),3.1%
22,CC1Oc2ccccc2N(CC(=O)c2cccc(Cl)c2)C1=O (configuration not stated),-8.4%

# — PubChem BioAssay AID431 (Sanford-Burnham Center for Chemical Genomics, 2006)
